Hits are enriched below; roughly 3.6% of the tested compounds scored in any of these assays.
MmCpn inh: inhibitors of Methanococcus maripaludis chaperonin TRiC (MmCpn); purified Mm-Cpn ATPase, ADP Transcreener TR-FRET; Potency, µM (titrated, usually from 76.9 µM), for inactives: at the top dose activity, negative = inhibition, hits mostly inhibitors; 330,000 tested, 0.031% active; also: % is scaled to controls: 0 for no effect and ±100 for the full control effect; nearly all actives have a fitted effect of over 80% in size
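Quantitative HTS used 25 nM Mm-CPN and 10 uM ATP in magnesium/KCl Tris buffer, pH 7.4, with 1 mM DTT. Hydrolysis ran 30 min at 37°C; ADP was read by HTRF.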
Abeta yeast res: A-beta toxicity reversal in yeast | Potency, µM (highest dose often 46.1 µM), hits mostly activators | 410,000 tested, 0.063% active | yeast expressing A-beta42, growth rescue, OD600, 48 h; response scale: 0% DMSO, 100% iron-clioquinol control; also: nearly all actives have a fitted effect of over 55% in size
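Yeast growth medium received pinned compounds, then yeast cells expressing toxic A-beta were added; plates incubated at 30 C for 48 hr. Growth read as absorbance at 600 nm, normalized to DMSO and equimolar FeCl3 plus clioquinol controls.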
FUS suppressor: FUS proteinopathy suppression in yeast; S. cerevisiae FUS-expressing, growth rescue, OD600, 24 h; Potency, µM (highest dose often 76.6 µM), hits mostly activators; 390,000 tested, 0.24% active;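 also: plate controls were DMSO vehicle for no effect and reference control for full effect; nearly all actives have a fitted effect of over 55% in size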
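Yeast FUS proteinopathy model; galactose-induced FUS (2%), starting OD 0.005. Cpds in dilution series, 24hr, 30C, 99% humidity. Abs 600 nm growth. Pos ctrl CP55940 (top 92uM final); neg ctrl DMSO.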
ClpP mod: qHTS Assay for Activators of ClpP. AID 651965, 2013. purified B. subtilis ClpP, FRET peptide cleavage, 20 min. Potency, µM (doses to about 57.5 µM), for inactives: at the highest dose activity change, negative = active. 340,000 tested, 1.9% active. ATP-dependent Clp protease proteolytic subunit (Bacillus subtilis (strain 168)), P80244; active = well fitted falling curve with a large enough effect; inconclusive = small, poorly fitted or top-dose-only effect; inactive = no such curve, though single readings can be large or run the other way; also: the source files actives as falling curves though it sought activators and does not explain the sign; nearly all actives have a fitted effect of over 65% in size
Target sequence (P80244 whole entry, looked up): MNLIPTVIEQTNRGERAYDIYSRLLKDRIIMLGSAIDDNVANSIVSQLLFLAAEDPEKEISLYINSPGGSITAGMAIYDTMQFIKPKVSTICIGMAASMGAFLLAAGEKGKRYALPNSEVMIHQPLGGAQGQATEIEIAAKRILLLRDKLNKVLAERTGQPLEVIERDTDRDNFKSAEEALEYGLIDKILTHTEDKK
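Buffer: 100 mM Tris/HCl pH8, 100 mM KCl, 0.05% low protease BSA, 2.5% glycerol, 0.01% Tween-20. ClpP 10 microg/mL final; 20 min RT; delta FRET normalized to ADEP and DMSO controls.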
aSyn rescue: rescues yeast growth from alpha-synuclein toxicity. Yeast expressing alpha-synuclein, growth rescue, BacTiter-Glo, 24 h. Potency, µM (series often up to 46.1 µM), inactives show at the top dose growth rescue (activation), actives largely listed as activators. 370,000 tested, 0.14% active. AID 652106; also: % of control where 0% means no effect; nearly all actives have a fitted effect of over 65% in size
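Readout is rescue of growth in alpha-synuclein-expressing yeast, so inhibitors of toxicity appear as activators. Growth after 24 hr at 30 deg C in galactose medium is quantified by luminescence.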
TDP-43 yeast inh: rescues yeast growth from TDP-43 toxicity. TDP-43 expressing yeast growth rescue, BacTiter-Glo, 24 h. 410,000 tested, 1.8% active. Potency, µM (highest dose often 46.1 µM), for inactives: at the top dose growth rescue (activation), most hits filed as activators; also: % of control where 0% means no effect; nearly all actives have a fitted effect of over 50% in size
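In this qHTS, compounds that restore growth of yeast expressing TDP-43 appear as activators. Cells (OD600=0.02, galactose medium, raffinose-pregrown) are incubated with compound 24 hr at 30 deg C and growth is quantified by BacTiter-Glo.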
ClpP inh valid: validation of B. subtilis ClpP protease hits (inhibitors) | shares compounds with ClpP mod | purified B. subtilis ClpP, FRET-FV substrate cleavage, 20 min | Potency, µM (top dose mostly 57.5 µM), for the others: at the highest dose activity change, negative = inhibition, usual class: inhibitors | 470 tested, 40% active | AID 743245; also: % is scaled to controls: 0 for no effect and ±100 for the full control effect; nearly all actives have a fitted effect of over 70% in size
The depositor's hits bear a star; i = inactive; ? = inconclusive; . = not tested or not shown; [ ] = dose if it differs, or a comment. Unless noted, calls follow the shape of the dose curve; as a rule, active = well fitted curve in the direction sought with a large enough effect; inconclusive = small, poorly fitted or top-dose-only effect, or another doubt; inactive = no such curve, though single readings can be large; an effect the other way counts as inactive or inconclusive. Potency is read from the fitted curve at half-maximal effect.

SMILES	MmCpn inh	Abeta yeast res	FUS suppressor	ClpP mod	aSyn rescue	TDP-43 yeast inh	ClpP inh valid
CCCOc1ccc(NC(=O)CC2C(=O)N(c3cccc(C)c3)C(=O)N2CCc2ccncc2)cc1 (stereo not drawn)	.	i	i	0%	.	-1%	.
CCN(CC)S(=O)(=O)c1ccc(NC(=O)c2c(C)oc3ncnc(N4CCOCC4)c23)cc1	.	i	i	1%	.	23%	.
O=C(Nc1cccc(NC(=O)c2ccc(-c3ccc(Br)cc3)o2)c1)c1ccccc1	-4%	i	i	521%	1%	-6%	22µM*
C#CCSc1nc(-c2ccccc2)cc(-c2ccccc2)c1C#N	.	i	i	?	.	?	.
COc1cccc(-c2nc(NCc3cccnc3)c3ccccc3n2)c1O	-1%	i	i	.	2%	4%	.
O=C(/C=C/c1ccccc1)Nc1sc2c(c1C(=O)O)CCC2	-3%	i	i	1%	0%	-25%	.
COc1cccc(CNC2CCC23CCC(C)CC3)c1 (stereo not drawn)	.	.	i	.	.	.	.
Cc1ccc(-n2ncc(C(=O)NCc3ccccc3C)c2-n2cccc2)cc1	.	i	i	-2%	.	-8%	.
Nc1ncnc2oc(-c3ccco3)c(-c3ccco3)c12	-28%	i	i	8.9µM*	13µM*	-17%	22µM*
CCc1ccc(-n2nc3ccc(NC(=O)c4ccc5c(c4)OCO5)cc3n2)cc1	2%	i	i	3.2µM*	5%	-1%	-14%
CCCCCn1cc2c(c1-c1ccc(Cl)cc1)c(=O)n(C)c(=O)n2C	.	i	i	10µM*	.	20%	?
Cc1ccn2c(Nc3ccc(C(C)C)cc3)c(-c3ccsc3)nc2c1	.	i	i	4µM*	.	16%	-16%
CC(=O)Nc1ccc(NC(=O)Nc2ccc(C)c(C)c2)cc1	1%	i	i	1%	0%	4%	.
CC1=C(C(=O)Nc2ccccc2)C(c2ccc(C)cc2)N=C(Nc2nc3ccccc3o2)N1 (stereo not drawn)	0%	i	i	5µM*	8%	-1%	24µM*
CN(C)c1ccc(CN(CC2CCCO2)C(=O)COc2ccc(Cl)cc2)cc1 (stereo not drawn)	.	i	i	-1%	.	1%	.
COc1cccc(N2CCN(c3ncnc4c3c(-c3ccccc3)cn4-c3cccc(C(F)(F)F)c3)CC2)c1	.	i	i	4µM*	.	12%	22µM*
CCC1CN(C(=O)N2CCC(C(=O)N(C)Cc3ccccc3)CC2)c2ccccc2O1 (stereo not drawn)	.	i	i	0%	.	14%	.
COc1cccc(NC(=O)c2cc3c(=O)n(C)c4ccccc4c3n2C)c1	.	i	i	216%	.	12%	22µM*
C1=Nc2ccccc2/C1=C/c1ccccc1	.	.	.	?	-1%	.	.
COc1ccc(N2C(=O)NC3CC2(C)Oc2ccc(Br)cc23)cc1OC (stereo not drawn)	-4%	i	i	177%	17%	20%	0%
CNc1nnc(-c2cccc(N(C)C)c2)s1	-6%	i	i	39%	-4%	-10%	0%
CNC(=O)c1ccsc1NC(=O)c1sc2ccccc2c1Cl	-29%	i	i	58%	-5%	17%	?
Cc1ccc(C)c(Nc2cc(C(=O)NC3CCCC3)c3ccccc3n2)c1	.	i	i	0%	.	-13%	.
CCc1cc(N2CCOCC2)cc2c1[nH]c1ccccc12	-8%	i	?	10µM*	0%	-17%	17µM*
O=C(Cc1ccc(F)cc1)Nc1cccc(-c2nc3cccnc3s2)c1	.	i	i	8.9µM*	.	13%	-13%
SMILES	MmCpn inh	Abeta yeast res	FUS suppressor	ClpP mod	aSyn rescue	TDP-43 yeast inh	ClpP inh valid
Nc1ccc(N2CCCCC2)c2nonc12	-5%	i	i	0%	0%	10%	.
COc1cccc(C2Nc3ccccc3C(=O)N2Cc2ccccc2)c1 (stereo not drawn)	.	i	i	3%	3%	20%	.
O=C(Nc1nccs1)Oc1ccccc1	-3%	i	i	1%	-1%	8%	.
O=S(=O)(c1ccc(-c2cnc(C3CC3)o2)cc1)N1CCN(c2cccc(Cl)c2)CC1	.	i	i	5%	.	25%	.
COc1cc(OC)c(NC(=O)N2CCN3CCCCC3C2)cc1Cl (stereo not drawn)	.	i	i	-1%	.	?	.
Cc1cccc(-n2c(=O)[nH]c3c(C(N)=O)nc(CC(C)C)nc32)c1	-1%	i	i	10µM*	0%	-20%	4.9µM*
Cc1ccc(-c2c(C)n3c4c(=O)n(C)c(=O)n(C)c4nc3n2-c2cccc(O)c2)cc1	.	i	i	-14%	10%	11%	.
O=C(Cn1c(=O)sc2ccccc21)NCCOc1ccccc1F	0%	i	i	7.9µM*	3%	15%	-1%
Cc1ccccc1N(CC(=O)Nc1ccc(S(=O)(=O)N2CCOCC2)cc1)S(C)(=O)=O	-25%	i	i	45%	5%	-18%	1%
C#CCOCCOCCOCCNc1nc(N2CCN(C(=O)[C@H](CCCCN)n3cc([C@@H](N)C(C)CC)nn3)CC2)nc(N2CCN(C(=O)[C@H](CCCCN)n3cc([C@@H](N)C(C)CC)nn3)CC2)n1 (stereo partly drawn)	.	.	i	.	.	.	.
Cc1cccc(C)c1NC(=O)C(c1cccc2ccccc12)n1c(=O)c(-c2cc3ccccc3[nH]2)nc2ccccc21 (stereo not drawn)	.	i	i	54%	-1%	?	8%
Cc1ccc(NC(=O)c2sc(-n3nc(C)c(CCC(C)C)c3C)nc2C)cc1C	.	i	i	-3%	.	17%	.
O=C(NCc1ccccc1F)C1C2C=CC3(CN(Cc4ccccc4)C(=O)C13)O2 (stereo not drawn)	.	.	i	.	.	.	.
CCN1CCCC1Cn1cnc2c([nH]c3ccc(Cl)cc32)c1=O (stereo not drawn)	-8%	i[9.22 µM]	i	-23%	2%	10%	.
COc1ccccc1NC(=O)CN1CCCCC1	0%	i	i	4µM*	-4%	8%	0%
CC(C)N1CCOC1c1ccccc1 (stereo not drawn)	.	i	i	7.9µM*	1%	23%	-1%
Cc1ccc(CCNS(=O)(=O)c2ccc3c(c2)CCN3C(=O)CCC(=O)O)cc1	.	i	i	1%	.	-3%	.
O=C(Nc1ccc2ccccc2c1)C(c1ccccc1)n1c(=O)c(-c2cc3ccccc3[nH]2)nc2ccccc21 (stereo not drawn)	.	?	i	50%	?	?	13%

Bioassay records as filed in PubChem BioAssay.
